Reference: the supplement of paper PMC10849652
The full data set covers some 8,800 targets. This sample favours those with a hit. About 0.5% of all pairs of compound and target were hits.

Columns and labels:
Assay in all cases: log2 fold change, soluble protein after heating vs DMSO (PISA); higher = thermal stabilisation; K562 lysate, 10 uM; active = over 0.2 and 3.5 SD of the protein, either way, in both replicates (recomputed)
[1] = compound: C1=CC=C(C=C1)[C@H](COC2=CC3=C(C=C2)NC(=O)N3)NC(=O)C4=CC=CN(C4=O)CC5=CC(=C(C=C5)F)F
Procedure, shortened: (§1)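 Soluble protein was defined as the supernatant remaining after 21,000xg for 90 min, following pooling of heated aliquots and adjustment to 0.5% NP-40 at 4°C. Before that, crude K562 extract at 1 mg/mL protein in PBS pH 7.4 with 1 mM MgCl2 was treated with 10 μM compound for 30 min and heated for 3 min across 48°C-58°C. Quantification used TMTpro 16plex LC-MS/MS with channel sums equalised, and values are log-two fold changes in thermal stability relative to solvent controls from duplicates.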

[2] = compound: CC1=C(SC2=C1C(=N[C@H](C3=NN=C(N32)C)CC(=O)N)C4=CC=C(C=C4)Cl)C
Procedure, shortened: as §1

[3] = compound: CC1=C2C(=CC=C1)N=C(N(C2=O)C3=CC=CC=C3C)CN4C=NC5=C(N=CN=C54)N
Procedure, shortened: as §1

[4] = compound: Cc1sc2c(c1C)C(c1ccc(Cl)cc1)=N[C@@H](CC(=O)OC(C)(C)C)c1nnc(C)n1-2
Procedure, shortened: as §1

[5] = compound: c1ccc([C@@H]2C[C@H]2NC2CCNCC2)cc1
Procedure, shortened: as §1

Measured: log2 fold change

MIPEP (UniProt Q99797)
UniProt Q99797, sequence (Q99797 whole entry, looked up): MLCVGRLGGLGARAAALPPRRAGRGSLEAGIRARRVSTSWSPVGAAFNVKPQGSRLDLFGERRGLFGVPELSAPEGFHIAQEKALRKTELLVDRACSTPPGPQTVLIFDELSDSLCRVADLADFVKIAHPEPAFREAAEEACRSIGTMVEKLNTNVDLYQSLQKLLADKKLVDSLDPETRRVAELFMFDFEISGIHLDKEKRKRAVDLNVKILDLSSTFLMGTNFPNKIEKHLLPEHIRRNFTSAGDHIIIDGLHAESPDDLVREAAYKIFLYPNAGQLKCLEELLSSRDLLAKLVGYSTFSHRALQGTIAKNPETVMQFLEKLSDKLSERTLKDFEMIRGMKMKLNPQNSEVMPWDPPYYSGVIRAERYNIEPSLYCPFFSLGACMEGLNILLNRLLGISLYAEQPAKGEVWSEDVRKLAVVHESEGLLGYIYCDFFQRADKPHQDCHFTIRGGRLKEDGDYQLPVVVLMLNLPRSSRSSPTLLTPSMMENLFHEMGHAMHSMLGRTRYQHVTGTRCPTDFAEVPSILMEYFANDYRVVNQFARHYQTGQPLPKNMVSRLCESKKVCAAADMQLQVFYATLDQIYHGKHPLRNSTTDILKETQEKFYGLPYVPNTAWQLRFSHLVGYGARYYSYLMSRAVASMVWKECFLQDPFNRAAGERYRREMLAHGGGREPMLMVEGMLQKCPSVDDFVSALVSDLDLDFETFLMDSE
inactive: [1] 0.015 | [2] -0.019 | [3] 0.052 | [4] 0.028 | [5] -0.008

MACO1 (UniProt Q8N5G2)
inactive: [1] -0.039 | [2] -0.044 | [3] 0.125 | [4] -0.04 | [5] 0.092

LPCAT1 (UniProt Q8NF37)
inactive: [1] -0.071 | [2] 0.056 | [3] 0.066 | [4] 0 | [5] -0.115

KPNA4 (UniProt O00629)
inactive: [1] 0.06 | [2] -0.068 | [3] 0.044 | [4] 0.011 | [5] -0.169

KIFC3 isoform 6 (UniProt Q9BVG8)
UniProt Q9BVG8, sequence (Q9BVG8 whole entry, looked up): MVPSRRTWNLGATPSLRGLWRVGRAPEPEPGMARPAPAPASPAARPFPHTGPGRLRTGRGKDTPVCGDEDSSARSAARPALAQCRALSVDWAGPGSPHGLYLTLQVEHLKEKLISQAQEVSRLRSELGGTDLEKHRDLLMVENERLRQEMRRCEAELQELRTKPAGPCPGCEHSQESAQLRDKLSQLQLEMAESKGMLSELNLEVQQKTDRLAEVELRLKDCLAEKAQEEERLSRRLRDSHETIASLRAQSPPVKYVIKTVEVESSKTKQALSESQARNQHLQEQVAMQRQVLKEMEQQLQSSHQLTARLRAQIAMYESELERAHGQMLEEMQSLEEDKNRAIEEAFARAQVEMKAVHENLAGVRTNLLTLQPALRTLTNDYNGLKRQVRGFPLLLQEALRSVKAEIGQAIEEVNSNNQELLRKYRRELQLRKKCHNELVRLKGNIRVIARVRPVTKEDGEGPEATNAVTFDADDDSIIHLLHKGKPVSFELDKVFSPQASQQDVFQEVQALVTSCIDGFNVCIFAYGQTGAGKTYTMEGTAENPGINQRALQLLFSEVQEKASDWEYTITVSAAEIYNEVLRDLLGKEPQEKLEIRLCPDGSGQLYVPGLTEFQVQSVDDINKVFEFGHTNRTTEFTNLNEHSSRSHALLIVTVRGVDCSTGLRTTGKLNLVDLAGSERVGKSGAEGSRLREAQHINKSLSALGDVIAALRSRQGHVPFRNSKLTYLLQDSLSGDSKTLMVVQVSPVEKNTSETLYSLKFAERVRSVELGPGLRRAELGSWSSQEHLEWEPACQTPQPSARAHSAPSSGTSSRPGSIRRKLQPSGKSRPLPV
active: [5] -1.16
inactive: [1] 0.023 | [2] 0.016 | [3] -0.178 | [4] -0.21

MED13L (UniProt Q71F56)
UniProt Q71F56, sequence (Q71F56 whole entry, looked up): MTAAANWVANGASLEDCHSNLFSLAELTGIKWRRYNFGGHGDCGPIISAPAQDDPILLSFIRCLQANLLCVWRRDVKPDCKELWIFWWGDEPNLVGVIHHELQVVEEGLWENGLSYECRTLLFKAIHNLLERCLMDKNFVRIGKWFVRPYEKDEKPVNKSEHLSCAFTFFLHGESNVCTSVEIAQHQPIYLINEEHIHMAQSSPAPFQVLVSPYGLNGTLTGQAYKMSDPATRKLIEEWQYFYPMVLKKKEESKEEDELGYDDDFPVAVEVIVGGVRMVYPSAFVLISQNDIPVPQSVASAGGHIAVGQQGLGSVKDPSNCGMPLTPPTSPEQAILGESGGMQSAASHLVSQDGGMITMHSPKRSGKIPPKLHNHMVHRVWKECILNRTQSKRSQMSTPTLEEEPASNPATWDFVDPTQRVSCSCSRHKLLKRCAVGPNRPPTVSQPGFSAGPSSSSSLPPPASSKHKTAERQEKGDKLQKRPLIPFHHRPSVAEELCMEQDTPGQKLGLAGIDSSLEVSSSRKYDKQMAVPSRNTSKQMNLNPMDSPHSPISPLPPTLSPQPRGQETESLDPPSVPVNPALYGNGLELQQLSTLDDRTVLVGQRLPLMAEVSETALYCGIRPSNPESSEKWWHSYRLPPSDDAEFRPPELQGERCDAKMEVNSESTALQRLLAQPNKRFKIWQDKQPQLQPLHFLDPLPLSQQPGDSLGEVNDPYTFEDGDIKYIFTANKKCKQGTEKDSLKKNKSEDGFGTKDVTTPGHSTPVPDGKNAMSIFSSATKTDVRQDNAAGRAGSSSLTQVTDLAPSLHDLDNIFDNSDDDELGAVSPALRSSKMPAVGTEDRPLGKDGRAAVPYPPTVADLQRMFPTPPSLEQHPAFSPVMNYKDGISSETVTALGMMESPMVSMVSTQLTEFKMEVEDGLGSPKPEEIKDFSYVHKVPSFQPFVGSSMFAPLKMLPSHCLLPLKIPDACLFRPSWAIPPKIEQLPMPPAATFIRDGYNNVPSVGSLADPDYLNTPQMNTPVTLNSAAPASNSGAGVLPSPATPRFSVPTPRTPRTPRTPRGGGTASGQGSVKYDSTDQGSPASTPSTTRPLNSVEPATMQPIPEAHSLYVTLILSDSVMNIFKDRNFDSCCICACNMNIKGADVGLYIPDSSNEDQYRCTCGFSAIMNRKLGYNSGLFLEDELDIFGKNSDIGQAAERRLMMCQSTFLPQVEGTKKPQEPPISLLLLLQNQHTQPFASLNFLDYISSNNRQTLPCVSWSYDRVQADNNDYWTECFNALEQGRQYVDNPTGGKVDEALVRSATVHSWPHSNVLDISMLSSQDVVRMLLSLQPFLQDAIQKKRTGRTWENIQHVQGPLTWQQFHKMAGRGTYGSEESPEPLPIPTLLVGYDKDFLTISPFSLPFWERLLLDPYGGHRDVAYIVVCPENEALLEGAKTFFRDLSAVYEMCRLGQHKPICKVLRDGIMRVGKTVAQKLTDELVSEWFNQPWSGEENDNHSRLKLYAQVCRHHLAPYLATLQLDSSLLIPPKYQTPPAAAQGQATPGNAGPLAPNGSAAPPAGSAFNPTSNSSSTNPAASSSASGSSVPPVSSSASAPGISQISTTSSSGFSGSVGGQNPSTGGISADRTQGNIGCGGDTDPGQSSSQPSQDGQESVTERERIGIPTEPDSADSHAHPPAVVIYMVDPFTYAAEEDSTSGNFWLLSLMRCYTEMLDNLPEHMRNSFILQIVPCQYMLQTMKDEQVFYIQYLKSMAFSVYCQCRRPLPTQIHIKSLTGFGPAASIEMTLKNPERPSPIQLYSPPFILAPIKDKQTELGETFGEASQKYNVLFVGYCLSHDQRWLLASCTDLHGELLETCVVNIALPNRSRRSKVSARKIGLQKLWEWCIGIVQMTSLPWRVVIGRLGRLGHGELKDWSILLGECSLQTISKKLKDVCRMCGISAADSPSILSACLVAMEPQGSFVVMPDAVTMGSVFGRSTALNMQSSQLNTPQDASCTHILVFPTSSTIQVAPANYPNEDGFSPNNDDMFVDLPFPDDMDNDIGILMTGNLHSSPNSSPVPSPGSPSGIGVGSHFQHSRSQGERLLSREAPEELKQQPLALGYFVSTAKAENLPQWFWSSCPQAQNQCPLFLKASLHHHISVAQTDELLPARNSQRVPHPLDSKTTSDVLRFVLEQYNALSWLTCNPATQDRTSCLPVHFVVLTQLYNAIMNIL
inactive: [1] -0.034 | [2] 0.029 | [3] 0.028 | [4] -0.095 | [5] 0.014

MICU2 (UniProt Q8IYU8)
UniProt Q8IYU8, sequence (Q8IYU8 whole entry, looked up): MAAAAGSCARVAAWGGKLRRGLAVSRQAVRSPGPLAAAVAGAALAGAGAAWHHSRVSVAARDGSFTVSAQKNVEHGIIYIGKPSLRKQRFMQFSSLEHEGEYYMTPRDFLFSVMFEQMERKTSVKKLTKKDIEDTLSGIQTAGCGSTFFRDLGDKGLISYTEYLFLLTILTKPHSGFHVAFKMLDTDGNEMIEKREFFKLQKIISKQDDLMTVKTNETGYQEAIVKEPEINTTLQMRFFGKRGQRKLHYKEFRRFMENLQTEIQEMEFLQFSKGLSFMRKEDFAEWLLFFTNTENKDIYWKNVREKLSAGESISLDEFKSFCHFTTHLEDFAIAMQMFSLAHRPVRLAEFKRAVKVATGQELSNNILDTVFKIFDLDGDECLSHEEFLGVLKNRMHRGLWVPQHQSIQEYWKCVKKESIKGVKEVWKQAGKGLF
inactive: [1] -0.132 | [2] -0.069 | [3] 0.049 | [4] -0.072 | [5] -0.002

MED16 (UniProt Q9Y2X0)
UniProt Q9Y2X0, sequence (Q9Y2X0 whole entry, looked up): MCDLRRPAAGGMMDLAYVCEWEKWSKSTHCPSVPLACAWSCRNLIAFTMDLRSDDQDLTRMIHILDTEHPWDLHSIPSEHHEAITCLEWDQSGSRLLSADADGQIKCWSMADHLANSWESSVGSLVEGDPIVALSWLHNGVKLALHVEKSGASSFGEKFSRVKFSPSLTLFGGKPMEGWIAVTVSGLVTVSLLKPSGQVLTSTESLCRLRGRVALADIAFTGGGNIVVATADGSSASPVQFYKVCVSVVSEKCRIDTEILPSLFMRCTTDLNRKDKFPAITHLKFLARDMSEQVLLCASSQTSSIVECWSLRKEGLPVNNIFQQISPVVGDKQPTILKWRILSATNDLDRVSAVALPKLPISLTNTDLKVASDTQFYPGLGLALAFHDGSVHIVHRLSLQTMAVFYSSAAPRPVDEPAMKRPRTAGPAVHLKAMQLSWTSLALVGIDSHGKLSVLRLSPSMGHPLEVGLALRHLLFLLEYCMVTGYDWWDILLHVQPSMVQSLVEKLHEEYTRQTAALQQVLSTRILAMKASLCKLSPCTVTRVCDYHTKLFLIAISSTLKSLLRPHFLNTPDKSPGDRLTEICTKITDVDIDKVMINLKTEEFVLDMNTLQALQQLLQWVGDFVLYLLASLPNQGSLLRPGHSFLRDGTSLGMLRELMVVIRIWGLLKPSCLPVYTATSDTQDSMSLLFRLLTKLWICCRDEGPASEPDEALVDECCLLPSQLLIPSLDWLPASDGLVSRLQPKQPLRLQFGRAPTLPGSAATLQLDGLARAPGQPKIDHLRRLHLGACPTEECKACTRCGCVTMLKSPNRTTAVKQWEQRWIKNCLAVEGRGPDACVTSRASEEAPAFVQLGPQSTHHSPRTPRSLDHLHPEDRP
inactive: [1] 0.019 | [2] 0.022 | [3] 0.029 | [4] 0.001 | [5] 0.087

LIMK2 isoform 3 (UniProt P53671)
inactive: [1] -0.022 | [2] -0.123 | [3] 0.038 | [4] 0.005 | [5] -0.132
